Results published in PubChem BioAssay (NCI).
About 83,000 compounds went through this panel and 20% of them were active in at least one assay; those are over-represented in the sample as a whole.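 Plates (96-well) were seeded with cells, treated with compound at one concentration, and incubated for 48 hours before percent growth was determined.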 Values without a mark were called inactive. The source made the active and inactive calls.

These compounds were tested on COLO 205 colon (assay: NCI-60 one-dose screen, 48 h (100 = growth as untreated, 0 = no growth, -100 = all killed)). Settings: 10 µM.
Experimental: Cells are grown in 96 well plates and exposed to the test compound for 48 hours. Compounds are tested at a single concentration, which is 10^-5 M for most compounds. The reported endpoint is percent growth (GI% or GIPRCNT), where numbers from 0 - 100% represent growth inhibition, and numbers from -100% - 0 represent cell death. For example, a value of 40 represents 60% growth inhibition. A value of 0 means no net growth occurred over the course of the experiment. A value of -40 indicates 40% of cells at the beginning of the experiment died by the end of the experiment. A value of -100 means all cells are dead at the end of the experiment.
NCI-60 Human Tumor Cell Lines Screen was performed using the standard one-dose NCI protocol, which is described in more detail at https://dtp.cancer.gov/discovery_development/nci-60/default.htm.
Compounds with GIPRCNT values below 10 were considered active. Activity score was based on GIPRCNT using the following formula: […]
Score is 0 for GIPRCNT values of 100 or above, 50 for GIPRCNT values of 0, and 100 for GIPRCNT values of -100.
In the case of `N#CN1CC[C@H](C(=O)Nc2ncc(-c3ccncc3)s2)C1`, the growth was -55.4% (active). With `COc1ccc(-c2n/c(=C\c3c(O)[nH]c4ccccc34)cc3c2=Nc2ccccc2-3)cc1` the growth was 35.9%. `CC(C)(C)c1ccc(OCCCCCCN2CCNCC2)cc1` was tested, and the growth was -66.7% (active). `CC1(CO)CCCC12OCCO2` (stereo not given) gave a growth of 114%. With `CCN1CCOC1C(C)C` (stereo not given) the growth was 110%. `O=C(Cn1ccc(=O)[nH]c1=O)c1ccc([N+](=O)[O-])o1` was tested, and the growth was 71.5%. `O=C(c1ccccc1)C(Nc1ccccc1)c1ccccc1` (stereo not given) gave a growth of 98.7%. With `CNC(=S)Sc1ccc([N+](=O)[O-])cc1[N+](=O)[O-]` the growth was -35.1% (active). Work on `Cc1noc(C)c1-c1ccc2nc(NC(=O)[C@H]3CCN(C#N)C3)cn2c1` yielded a growth of 82.6%. Work on `COc1ccc(-c2nc(NC(=O)CS(=O)(=O)c3ccc(F)cc3)sc2C)cc1` yielded a growth of 88.8%. For `O=C(NNC(=O)c1ccncc1)Nc1ccc([N+](=O)[O-])cc1`, the growth was 112%. In the case of `CCOC(=O)c1ccc(NC(=O)Nc2nncs2)cc1`, the growth was -25.9% (active). Work on `Oc1[nH]c2ccccc2c1/C=c1/cc2c(c(-c3ccc(C(F)(F)F)cc3)n1)=Nc1ccccc1-2` yielded a growth of 33.9%. Work on `CC(C)/C=N/NC(N)=S` yielded a growth of 103%. `N#C/C(=C/c1cc([N+](=O)[O-])ccc1Cl)C(N)=O` showed a growth of 117%. `CCOC(=O)Nc1ccc2c(c1)C(=O)N(CC)c1ccccc1O2` was tested, and the growth was -29.8% (active). `O=CNc1c(Cl)cc2c(c1Cl)Cc1cc([N+](=O)[O-])ccc1-2` was tested, and the growth was 34.4%. In the case of `CCOC(=O)C(=O)Cc1cccnn1`, the growth was 102%. Work on `CC(=O)[C@H]1CC[C@H]2[C@@H]3CC[C@@H]4CC=C(C=O)C[C@]4(C)[C@H]3CC[C@]12C` yielded a growth of 105%. With `COc1ccc(S(=O)(=O)Nc2cc(/C=C\c3cc(OC)c(OC)c(OC)c3)ccc2OC)cc1` the growth was -59.2% (active). `COC(=O)CCCCCCCCC(C)c1ccc(C(C)=O)cc1` (stereo not given) showed a growth of 114%. `CC1(C)CNC(=O)N1` gave a growth of 101%. `Cn1c(N)c(N=Cc2ccccc2)c(=O)n(C)c1=O` was tested, and the growth was 106%. `Cc1ccc(S(=O)(=O)N2CCc3ccccc3CC2)cc1` gave a growth of 81%. In the case of `OC(CNC1CCCC1)Cn1c2ccccc2c2ccccc21` (stereo not given), the growth was -66.2% (active). `CCOC(=O)c1c(Cl)c2c(n1Cc1cccc(OC)c1)-c1oncc1CC2` was tested, and the growth was 19.9%. `O=C(O)CNS(=O)(=O)c1ccc(OCCOc2ccc(S(=O)(=O)NCC(=O)O)cc2)cc1` gave a growth of 99.8%. `COc1ccc(Nc2nc(NCc3ccccc3)c3ccccc3n2)cc1` showed a growth of 43.6%. With `CC(C)OCc1cc(CN2CCN(c3cccc(Cl)c3)CC2)c(O)c2ncccc12` the growth was -43.1% (active). `C[C@]12CC[C@H]3[C@@H](CCC4=CC(=O)CC[C@@]43C)[C@@H]1CC[C@@H]2c1csc(N)n1` was tested, and the growth was 25.6%. Compound `CCN1CCN(c2ccc(Nc3ncnc4c3nnn4CCc3cc(OC)cc(OC)c3)cc2)CC1` has a growth of 89.3%. Work on `Cc1nn2c(/C=C3/C(=O)Nc4ccc(Cl)cc43)c(-c3ccccc3)nc2s1` yielded a growth of 49.7%. In the case of `N#Cc1ncc(-c2cc(F)ccc2F)c(NC2CCCCCC2)n1`, the growth was 100%. `Cc1ccc(-c2cc(C(=O)Nc3ccc(S(=O)(=O)N4CCCCC4)cc3)[nH]n2)c(O)c1` showed a growth of 55.3%. `Nc1nc(SCC#CCCl)c2[nH]cnc2n1` was tested, and the growth was 47.7%. `O=C(O)CN1C(=O)C=CC1=O` gave a growth of 94.8%. Work on `C[C@]12CC[C@H]3[C@@H](CC=C4C[C@@H](O)CC[C@@]43C)[C@@H]1CC[C@@H]2C(=O)C/C=N/O` yielded a growth of 101%. `Cn1c([N+](=O)[O-])cnc1C=C1C(=O)c2ccccc2C1=O` was tested, and the growth was 42.3%. For `Nc1ccc(C2=CC(c3ccc(Cl)cc3)N3C=CSC3=N2)cc1` (stereo not given), the growth was -85.1% (active). `COc1cc(-c2nc(-c3nnc(-c4cccnc4)o3)c3ccccn23)cc(OC)c1OC` was tested, and the growth was 119%.
